The record followed here is PubChem BioAssay (NCI).

About 83,000 compounds went through this panel and 20% of them were active in at least one assay; those are over-represented in the sample as a whole.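 Note: values are percent growth. 100 is the growth of untreated cells, values between 100 and 0 indicate rising inhibition; between -100 and 0 indicates cell death.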 A number with no mark means an inactive call. The source made the active and inactive calls. How the source made its calls: active means growth percent below 10; inactive means the rest.

This assay has as its system MDA-MB-468 breast. Kind of assay: NCI-60 one-dose screen, 48 h (100 = growth as untreated, 0 = no growth, -100 = all killed). The note with it: 10 µM unless noted.
With `CN(C(=O)c1ccccc1)N(C)C(=O)c1ccccc1`, the growth is 120%.

In the case of `C=CCSSC1N=CNc2nc[nH]c21` (stereo unspecified), the growth was 5.55% (active).

As to `NS(=O)(=O)c1cccc(Nc2nc(SCC(=O)c3ccc(Cl)cc3)nc3c2CCC3)c1`, the growth was 79.8%.

For `Cc1nc2sc(C(=O)Nc3ccccc3Cl)c(N)c2cc1C(C)O` (stereo unspecified), the growth is 70.1%.

As to `O=c1cc(C2NCCc3c2[nH]c2ccccc32)c2c(ccc3ccccc32)o1` (stereo unspecified), the growth was 89.9%.

As to `COc1ccc(-c2cc(-c3cccc4ccccc34)n3c(n2)nc2ccccc23)cc1OC`, the growth was 63.2%.

Regarding `CCCC1Cc2cc(-n3nc(C)c4c3CC(C)(C)CC4=O)cc(NC3CCC(O)CC3)c2C(=O)N1` (stereo unspecified), the growth was -8.54% (active).

Consider `CCN(CC)CCC(CNc1c(C)cnc2cc(Cl)ccc12)c1ccc(Cl)c(Cl)c1` (stereo unspecified), for which the growth is 18.5%.

As for `O=C(/C=C/c1cccs1)c1ccc(Cl)nc1`, the growth was 103%.

Take `Cc1nn(-c2ccc(Cl)cc2)c(=O)n1CCn1cnc2ccccc21`: the growth is 117%.

In the case of `Clc1ncccc1Nc1ccc2nnc(-c3ccncc3)n2n1`, the growth is 99.9%.

Regarding `COc1cc(/C=C(\C#N)C(=O)c2ccccc2)ccc1OCc1ccccc1`, the growth is 96.4%.

As for `COC(=O)c1ccc(NC2=C(Cl)C(=O)C(C)=C(C)C2=O)cc1`, the growth is -45.9% (active).

On to `COc1ccccc1/C=C/C=N/NC1=NC2C(S1)N(C)C(=O)N2c1ccccc1` (stereo unspecified), for which the growth was 38.5%.

As for `O=C1C=CC(=O)N1C1c2ccccc2-c2ccccc21`, the growth was 66.9%.

Regarding `Cc1oc(-c2ccccc2Cl)cc1C(=O)Nc1ccc(S(N)(=O)=O)cc1`, the growth is 109%.

`CCOC(=O)Nc1ccc(-c2ccc3c(c2)NC(=O)/C3=C\c2ccc[nH]2)cc1`: the growth was -8.48% (active).

For `O=C(Nc1cccc(C(F)(F)F)c1)Oc1ccc(Cl)c2cccnc12`, the growth is -27.2% (active).

As to `O=C(Nc1cccc(-n2cc(-c3ccncc3)c(-c3cc(O)cc(Cl)c3)n2)c1)Nc1ccc(Cl)c(Cl)c1`, the growth was -1.88% (active).

As to `Cn1c(=O)cc2c3c(c(NCCCO)ccc31)C(=O)c1ccccc1-2`, the growth is 39.8%.

With `C=CCc1cc(Cl)cc2c(OC(C)=O)c(C(C)=O)c(-c3ccccc3)nc12`, the growth was 116%.

Take `CCOC(=O)C1(C(=O)OCC)N=C(c2ccccc2)C=C1c1ccccc1`: the growth is 94.1%.

On to `CC(C)C(C)C(N)C(=O)O` (stereo unspecified), for which the growth is 107%.

In the case of `O=C1NC(=O)C2(CCc3ccccc32)N1` (stereo unspecified), the growth was 106%.

Consider `CCCCCCCCCCCC(=O)NCCCN(C)C`, for which the growth was 111%.

For the compound `O=[N+]([O-])c1cc2ncccc2c2ncccc12`, the growth is 89%.
